According to PubChem BioAssay (NCI):
The panel holds about 83,000 compounds, 20% with a hit somewhere; the sample as a whole holds those more often.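 Activity criterion: percent growth below 10, measured after cells in 96-well plates were exposed to a single compound concentration for 48 hours.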 Calls of active or inactive are those of the source.

System: HL-60(TB) leukemia
Assay: NCI-60 one-dose screen, 48 h (100 = growth as untreated, 0 = no growth, -100 = all killed)
Conditions: 10 µM unless noted

| Compound | growth |
| --- | --- |
| COc1ccc(/C=C2/CCc3cc4ccc(OC)cc4[o+]c32)c(O)c1 | 60.8% (inactive) |
| CCOC(=O)CC(C#N)(CC(=O)OCC)C(=O)OCC | 102% (inactive) |
| Cn1ccnc1C(=O)/C=C/c1ccc(CC(=O)Nc2ccc(F)cc2)cc1 | 18.8% (inactive) |
| O=C(Nc1ccc(N2CCNCC2)cn1)c1[nH]ncc1Nc1ncnc2sc3c(c12)CCC3 | 74% (inactive) |
| CC(=O)N1C/C(=C/c2ccc(Cl)cc2)C(=O)/C(=C/c2ccc(Cl)cc2)C1 | 4.97% (active) |
| CN1CCN(Cc2ccc(NC(=O)c3cc(C#Cc4cnc(N)c5ncccc45)n(C)n3)cc2C(F)(F)F)CC1 | 107% (inactive) |
| COc1cc(-c2nn(-c3cccc(NC(=O)c4cccc(C(F)(F)F)c4)c3)cc2-c2ccncc2)ccc1Cl | 1.93% (active) |
| CC1C(c2ccccc2)OCCN1C(=S)Nc1ccc(S(=O)(=O)N2CCCCC2)cc1 (stereo not given) | 89.1% (inactive) |
| CSC1=N/C(=C\c2cccc(OCc3ccc(Cl)cc3)c2)C(=O)N1 | 77.8% (inactive) |
| C[n+]1ccccc1C[n+]1ccccc1 | 90.9% (inactive) |
| COc1ccc(C2=NN(c3nc(-c4ccc(OC)cc4)c(C#N)c(=O)n3C)C(=O)CC2)cc1 | 99.5% (inactive) |
| CS(=O)(=O)c1ccc(C(=O)N/N=C/c2ccccc2Cl)cc1 | 52.3% (inactive) |
| CSc1nnc2c(=O)n(C)c(=O)n(C)c2n1 | 161% (inactive) |
| CN1CCN(Cc2ccc(NC(=O)c3cncc(C#Cc4cncc5nccnc45)c3)cc2C(F)(F)F)CC1 | 1.66% (active) |
| O=C(/C(=C/c1ccc([N+](=O)[O-])cc1)c1ccccc1)c1ccccc1 | 16.9% (inactive) |
| COc1ccc2c(c1)NC(=O)CN2c1nc(C)nc2ccccc12 | -6.18% (active) |
| COc1cc(-c2cc(C(=O)Nc3nc4ccccc4s3)nc3cc(-c4ccccc4)nn23)cc(OC)c1OC | 48.3% (inactive) |
| COCCn1cc(-c2csc(-c3cn(C)c4ccc(Br)cc34)n2)c2cccnc21 | 51.3% (inactive) |
| O=C(N/N=C/[C@H](O)[C@H](O)[C@H](O)CO)c1ccc(NC(=O)c2cccnc2)cc1 | 100% (inactive) |
| NC(=S)NS(=O)(=O)c1ccc(N)cc1 | 94.5% (inactive) |

| Compound | growth |
| --- | --- |
| O=C1NC(=O)[C@@H](c2cn3c4c(cccc24)CCC3)[C@@H]1c1c[nH]c2ccccc12 | -21% (active) |
| Sc1ccc(Nc2c3ccccc3nc3ccccc23)cc1 | 31.7% (inactive) |
| CN(C)CCCNc1nc(-c2cccc(C(Cl)(Cl)Cl)c2)nc(C(Cl)(Cl)Cl)n1 | 105% (inactive) |
| S=c1nc(CS)[nH]c2ccccc12 | 101% (inactive) |
| Cc1cc(=NO)cc(C)n1O | 81.6% (inactive) |
| Cc1ccc(CNc2ccc3nc(CCC(C)C)[nH]c3c2)cc1 | 93.7% (inactive) |
| O=C1/C(=C/c2ccccc2F)CN(C(=O)C(Cl)Cl)C/C1=C\c1ccccc1F | -30.7% (active) |
| Cc1nn(-c2ccccc2)c(Oc2c(Cl)cccc2Cl)c1/C=N/N=c1\sc2ccccc2n1C | 43.1% (inactive) |
| c1cc2c(ccc3[nH]c(-c4ccc5[nH]ncc5c4)c4c(c32)CCCC4)n1 | 9.65% (active) |
| C=C(C)[C@@H]1CCC[C@]2(C(=O)OC)CC[C@]3(C)[C@@H](CC[C@@H]4[C@@]5(C)CCCNC(C)(C)[C@@H]5CC[C@]43C)[C@@H]12 | 96.7% (inactive) |
| CC/C(=N\N=C(/CC)c1ccc(Br)cc1)c1ccc(Br)cc1 | 124% (inactive) |
| CN1CCN(Cc2ccc(NC(=O)c3cncc(C#Cc4c(N)ncc5cc(F)ccc45)c3)cc2C(F)(F)F)CC1 | -46.2% (active) |
| CCN(CC)c1ccc(C(=O)c2ccc(N(CC)CC)cc2)cc1 | 9.59% (active) |
| COC(=O)[C@]12CC[C@@H](C)[C@H](C)[C@@H]1C1=CC[C@@H]3[C@@]4(C)C[C@@H](O)[C@H](O)[C@@](C)(CO)[C@@H]4[C@H](O)C[C@@]3(C)[C@]1(C)CC2 | -27.4% (active) |
| COc1ccc(OC)c(/C=C2\Oc3cc(OCCN4CCCC4)ccc3C2=O)c1 | 69.2% (inactive) |
| OC(COc1cccc2ccccc12)CN1CCN(c2ccccc2Cl)CC1 (stereo not given) | 103% (inactive) |
| CC(O)c1ncc(/C=C2\SC(=S)N(Cc3ccccc3)C2=O)s1 (stereo not given) | 85.2% (inactive) |
| CC(=O)SC1CC(=O)C=C2CCC3C4CCC(=O)OC4(C)CCC3C21C (stereo not given) | 103% (inactive) |
| Clc1ccc2c(c1)NC1(CCSc3ccccc31)n1nccc1-2 (stereo not given) | 97.4% (inactive) |
| CCCCCCCCCCCCCC(=S)NCCCC[C@H](NC(=O)OCc1ccccc1)C(=O)Nc1ccccc1 | 8.79% (active) |
